Sampled rows, rich in hits. Any-hit rate of the full collection: about 2.4%.
Pol kappa inh-1 – qHTS for Inhibitors of Polymerase Kappa. Potency, µM (series often up to 107 µM), inactives show at the top dose activity, negative = inhibition, usual class: inhibitors. AID 588579, 2011. purified Pol kappa, fluorescent DNA synthesis assay, 10 min. 400,000 tested, 0.53% active; also: % is scaled to controls: 0 for no effect and ±100 for the full control effect
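Activity was followed as the change in fluorescence between reads at 0 and 10 min after starting the reaction with 50 nM substrate. Beforehand, 10 nM polymerase had been preincubated with compound for 15 min at room temperature.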
Pol iota inh – qHTS for Inhibitors of Polymerase Iota. DNA polymerase iota (Homo sapiens), Q9UNA4. Pol iota fluorescent replication assay, 10 min. Potency, µM (highest dose often 115 µM), for the others: at the highest dose activity, negative = inhibition, hits mostly inhibitors. 390,000 tested, 1% active. AID 588590, 2011
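Pol iota at 10 nM preincubated 15 min with compounds at room temperature; reaction started with fluorescent substrate, 50 nM final. Fluorescence read kinetically at 0 and 10 min; buffer-only wells as negative control.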
Pol beta inh – qHTS Assay for Inhibitors of DNA Polymerase Beta; Pol beta primer extension/strand displacement, fluorescence kinetic; 340,000 tested, 1.3% active; Potency, µM (doses to about 114 µM), inactives show at the top dose activity change, negative = inhibition, usual class: inhibitors; AID 485314, 2010; also: % is scaled to controls: 0 for no effect and ±100 for the full control effect
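Values derive from four-parameter Hill fits of normalized kinetic data: reads at 0 and 10 min following addition of 50 nM substrate to 10 nM Pol beta preincubated 15 min with compound.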
Pol eta inh-1 – qHTS for Inhibitors of Polymerase Eta | recombinant Pol eta, fluorescent DNA replication assay | Potency, µM (highest dose often 114 µM), inactives show at the top dose activity change, negative = inhibition, actives largely listed as inhibitors | AID 588591, 2011 | 390,000 tested, 1.2% active | DNA polymerase eta (Homo sapiens), Q9Y253; also: % is scaled to controls: 0 for no effect and ±100 for the full control effect
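Fluorescent replication assay: 50 nM final substrate added after a 15 min room-temperature compound preincubation with 10 nM enzyme. Signal taken at 0 min and again at 10 min.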
L3MBTL1 inh – qHTS Assay for the Inhibitors of L3MBTL1 | Potency, µM (doses to about 57.1 µM), without a hit: at the highest dose activity, negative = inhibition, most hits filed as inhibitors | 230,000 tested, 0.66% active | AlphaScreen L3MBTL1–H3K9me1 peptide binding; also: % is scaled to controls: 0 for no effect and ±100 for the full control effect; nearly all actives have a fitted effect of over 60% in size
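Displacement of a biotinylated histone H3(1-15) peptide monomethylated at Lys9 (75 nM) from L3MBTL1 (50 nM) was measured by AlphaScreen after a 30 min room-temperature compound incubation; cefsulodin titration served as intraplate control.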
Pol kappa inh-2 – qHTS for Inhibitors of Polymerase Kappa: Confirmatory Assay for Cherry-picked Compounds | shares compounds with Pol eta inh-1 | purified Pol-kappa, fluorescent strand-displacement substrate | Potency, µM, actives largely listed as inhibitors | 920 tested, 76% active
Pol eta inh-2 – qHTS for Inhibitors of Polymerase Eta: Confirmatory Assay for Cherry-picked Compounds. Pol eta primer extension, TAMRA/BHQ fluorescence, 10 min. 2,600 tested, 64% active. Potency, µM, actives largely listed as inhibitors. shares compounds with Pol eta inh-1
The depositor's hits bear a star; [ ] = another dose, or the depositor's remark. Calls follow the shape of the dose curve; as a rule, active = well fitted curve in the direction sought with a large enough effect; inconclusive = small, poorly fitted or top-dose-only effect, or another doubt; inactive = no such curve, though single readings can be large; an effect the other way counts as inactive or inconclusive. Potency is read from the fitted curve at half-maximal effect.

For CC(=O)Nc1ccc(NC2=CC(=O)c3ccccc3C2=O)cc1 the results were Pol kappa inh-1 -10%, Pol iota inh 58%, Pol beta inh -15% and Pol eta inh-1 inconclusive.
Screening COc1cc(C2Nc3ccc4ncccc4c3C3=C2C(=O)CCC3)cc(OC)c1O (configuration not stated) returned Pol kappa inh-1 -11%, Pol iota inh 31%, Pol beta inh -6%, Pol eta inh-1 inconclusive and L3MBTL1 inh 30%[11.4 µM].
Screening CN1C(=O)c2ccccc2NC(=O)[C@]12O[C@@H]2c1cccc(O)c1 returned Pol kappa inh-1 40µM*, Pol iota inh inconclusive, Pol beta inh 45µM*, Pol eta inh-1 11µM* and Pol eta inh-2 38*.
Screening Cc1oc2c(C)c3oc(=O)c(CC(=O)N4CCCCC4)c(C)c3cc2c1C returned Pol kappa inh-1 -5%, Pol iota inh 19%, Pol beta inh 32% and Pol eta inh-1 -10%.
Screening CN=c1scc(C)n1/N=C/c1ccc(O)c(O)c1O returned Pol kappa inh-1 13µM*, Pol iota inh 7.9µM*, Pol beta inh 5µM*, Pol eta inh-1 3.5µM* and Pol eta inh-2 54*.
`O=C(O)c1ccc(Nc2ncc([N+](=O)[O-])cc2[N+](=O)[O-])cc1` gave Pol kappa inh-1 -29%, Pol iota inh inconclusive, Pol beta inh 25%, Pol eta inh-1 32µM*, L3MBTL1 inh -11% and Pol eta inh-2 67*.
For COc1cc2ccccc2ccc1=NO the results were Pol kappa inh-1 6%, Pol iota inh 35% and Pol eta inh-1 -11%.
`Cc1ccc(CNC(=O)Cc2c(C(=O)O)c(C)cn2C)cc1` gave Pol kappa inh-1 1%[60.1 µM], Pol iota inh 7%, Pol beta inh -21% and Pol eta inh-1 -24%.
Screening CC1=CCC2CC1C2(C)C (configuration not stated) returned Pol kappa inh-1 4%[60.1 µM].
CN1C(C(=O)Nc2ccccn2)C(=O)c2sc(Cl)cc2S1(=O)=O (configuration not stated) was read as Pol kappa inh-1 -10%[60.1 µM].
CCCCn1c(SCC(=O)NCc2ccco2)nnc1-c1ccco1 was read as Pol kappa inh-1 -13%, Pol iota inh 2%, Pol beta inh 48%, Pol eta inh-1 -7% and L3MBTL1 inh -5%.
COc1ccc(N2CC(C(=O)Nc3nnc(SCC(=O)NCc4ccco4)s3)CC2=O)cc1 (configuration not stated) was read as Pol kappa inh-1 -42%, Pol iota inh inconclusive, Pol beta inh inconclusive, Pol eta inh-1 22µM*, Pol kappa inh-2 42* and Pol eta inh-2 inconclusive.
Screening COC(=O)c1cccc(-n2c(C)cc(/C=C3\SC(=O)NC3=O)c2C)c1 returned Pol eta inh-1 0%.
Cc1nnc(N/N=C/c2ccc(O)c([N+](=O)[O-])c2)[nH]c1=O was read as Pol kappa inh-1 1%, Pol iota inh inconclusive, Pol beta inh -2%, Pol eta inh-1 -24% and L3MBTL1 inh -15%.
`Cc1ccc(NC(=O)CSc2n[nH]c(-c3cccnc3)n2)cc1Cl` gave Pol kappa inh-1 -3%, Pol iota inh 17%, Pol beta inh inconclusive and Pol eta inh-1 -21%.
`Cn1c(=O)n(CCCc2ccccc2)c(=O)c2c1nc1n2CCN1c1ccc(F)cc1` gave Pol kappa inh-1 -18%, Pol iota inh 19%, Pol beta inh inconclusive and Pol eta inh-1 -18%.
Screening COc1cccc(NC(=O)CN2C(=O)C3(SCC(=O)N3c3cc(C)cc(C)c3)c3ccccc32)c1 (configuration not stated) returned Pol kappa inh-1 -5%, Pol iota inh -5%, Pol beta inh 12% and Pol eta inh-1 -15%.
Cc1c(Cl)cnc(NC(=O)COC(=O)c2ccncc2)c1Cl was read as Pol kappa inh-1 -24%, Pol iota inh 50µM*, Pol eta inh-1 25µM*, L3MBTL1 inh inconclusive and Pol kappa inh-2 inconclusive.
Screening Cc1ccc(C(=O)/C=C/c2cc(Br)cc(Br)c2O)o1 returned Pol kappa inh-1 -12%, Pol iota inh inconclusive, Pol beta inh inconclusive, Pol eta inh-1 50µM* and Pol eta inh-2 inconclusive.
For CCCn1c(Cc2ccccc2)nnc1SC(C)C(=O)NC1CC1 (configuration not stated) the results were Pol kappa inh-1 -13%, Pol iota inh 33%, Pol eta inh-1 -27% and L3MBTL1 inh 2%.
Screening O=C(O)CN1C(=O)/C(=C\c2cc(Br)ccc2OCc2ccc([N+](=O)[O-])cc2)SC1=S returned Pol kappa inh-1 71µM*, Pol iota inh 40µM*, Pol beta inh 28µM*, Pol eta inh-1 28µM*, Pol kappa inh-2 27* and Pol eta inh-2 inconclusive.
Screening COc1ccccc1CCC(=O)OCC(=O)Nc1ccc(C(N)=O)cc1 returned Pol kappa inh-1 0%, Pol iota inh 39%, Pol beta inh 67% and Pol eta inh-1 -8%.
Screening COc1ccc(N2Cc3cccc(C(=O)Nc4cc(C)cc(C)c4)c3C2=O)cc1 returned Pol kappa inh-1 inconclusive, Pol iota inh 71µM*, Pol beta inh 10µM*, Pol eta inh-1 79µM*, Pol kappa inh-2 42* and Pol eta inh-2 inconclusive.
CC(=O)c1ccc(S(=O)(=O)N(CCCO)Cc2cc3cc(C)ccc3[nH]c2=O)cc1 was read as Pol kappa inh-1 -26%, Pol iota inh inconclusive, Pol beta inh 40µM*, Pol eta inh-1 50µM* and Pol eta inh-2 60*.
`COc1cccc(C(=O)Nc2cccc(C(=O)NC3=NN(c4c(Cl)cc(Cl)cc4Cl)C(=O)C3)c2)c1` gave Pol kappa inh-1 22µM*, Pol iota inh inconclusive, Pol beta inh 14µM*, Pol eta inh-1 40µM*, L3MBTL1 inh inconclusive and Pol eta inh-2 76*.
CC(=O)N1CCc2c(sc(NC(=O)C3COc4ccccc4O3)c2C(N)=O)C1 (configuration not stated) was read as Pol kappa inh-1 -12%, Pol iota inh 23%, Pol beta inh 19%, Pol eta inh-1 22µM* and Pol eta inh-2 48*.
